Results filed as inconclusive are left out. Active and inactive are the calls of the source. The call rests on the fitted dose curve; in most records, active means well fitted inhibition curve with a large enough effect in the repeat runs; inconclusive means weak or mixed curves; inactive means no such curve, though single readings can be large or run the other way.
molecular target: Cytochrome P450 2C9 (Homo sapiens) (UniProt P11712); assay: Cytochrome P450 family 2 subfamily C member 9 (CYP2C9) small molecule antagonists: luciferase biochemical (cell-free) qHTS assay (AID 1645842); conditions: P450-Glo CYP2C9 enzyme assay, luciferin luminescence; series mostly up to 57.4 µM; activity change, negative = inhibition: at the top concentration; further: nearly all actives have a fitted effect of over 55% in size
Sequence (P11712 whole entry, looked up): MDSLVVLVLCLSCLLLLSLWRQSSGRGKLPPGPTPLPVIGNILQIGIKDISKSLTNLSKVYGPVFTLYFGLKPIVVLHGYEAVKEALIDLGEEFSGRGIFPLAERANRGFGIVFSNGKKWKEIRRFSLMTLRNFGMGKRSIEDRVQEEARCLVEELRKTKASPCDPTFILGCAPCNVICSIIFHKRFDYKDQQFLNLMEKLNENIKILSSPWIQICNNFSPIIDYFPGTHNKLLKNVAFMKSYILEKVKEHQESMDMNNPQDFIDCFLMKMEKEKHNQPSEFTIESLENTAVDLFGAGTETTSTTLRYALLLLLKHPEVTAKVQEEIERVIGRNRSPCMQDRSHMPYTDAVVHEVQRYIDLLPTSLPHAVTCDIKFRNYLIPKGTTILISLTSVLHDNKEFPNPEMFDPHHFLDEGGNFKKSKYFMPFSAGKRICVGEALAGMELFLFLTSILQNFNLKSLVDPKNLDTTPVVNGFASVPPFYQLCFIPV
Method in brief: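 Luminescence, after 20 min with luciferin detection reagent, reflected CYP2C9 turnover during a 1 h NADPH-driven reaction at 37C. Enzyme-substrate mix contained 0.4% bovine serum albumin and was preincubated with compound 10 min at room temperature.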
On the % scale 0 is the no-effect control and ±100 the full control effect; potency means the concentration at half of the fitted maximal effect.

| SMILES | Potency | activity change, negative = inhibition |
| --- | --- | --- |
| O=C(Nc1ccccc1)N1CCN(c2nc(-c3ccccc3)ns2)CC1 | 5.35 µM (active) |  |
| Oc1cccc(-c2c3nc(c(-c4cccc(O)c4)c4ccc([nH]4)c(-c4cccc(O)c4)c4nc(c(-c5cccc(O)c5)c5ccc2[nH]5)CC4)C=C3)c1 | 11 µM (active) |  |
| CCCCCCOC(=O)/N=C(\N)c1ccc(NCc2nc3cc(C(=O)N(CCC(=O)OCC)c4ccccn4)ccc3n2C)cc1 |  | -1.26% (inactive) |
| CCCCc1c(-c2ccc(OC)cc2)[nH]c2nccnc12 |  | 2.8% (inactive) |
| O=C(O)c1cccc(-c2ccc(-c3cn(C(=O)N4CCCCC4Cc4ccccc4)nn3)cc2)c1 (centres undefined) | 8.49 µM (active) |  |
| Cn1c(=O)c2c(ncn2Cc2ccc(C(C)(C)C)cc2)n(C)c1=O | 23.9 µM (active) |  |
| Cc1nc(Nc2cnn(C3CCNCC3)c2)nc2c1N(C)C(=O)c1cc3ccccc3cc1N2C | 1.07 µM (active) |  |
| O=C(Nc1cccc([N+](=O)[O-])c1)c1cccc(S(=O)(=O)N2CCCCCC2)c1 | 6.01 µM (active) |  |
| CCCn1cc2c(nc(NC(=O)Nc3ccc(OC)cc3)n3nc(-c4ccco4)nc23)n1 | 6.01 µM (active) |  |
| O=C(Nc1ccccc1C(=O)Nc1ccc(CCO)cc1)c1ccc([N+](=O)[O-])cc1 |  | 4.22% (inactive) |
| Cc1noc(-c2ccc(-c3ccc(CC(=O)O)cc3)cc2)c1NC(=O)O[C@H](C)c1ccccc1Cl | 3.01 µM (active) |  |
| O=C(Nc1ccc(N2C(=O)[C@@H]3[C@H](C2=O)[C@@H]2C=C[C@H]3C2)c(Cl)c1)c1ccccn1 | 12 µM (active) |  |
| CNS(=O)(=O)c1ccccc1Nc1nc(Nc2ccc(N3CCN(C)CC3)cc2OC)ncc1Br |  | 10.4% (inactive) |
| NS(=O)(=O)c1ccc(N2N=C(c3ccccc3)CC2c2ccccc2)cc1 (centres undefined) | 10.7 µM (active) |  |
| COc1ccc(C2(CNC(=O)c3ccc(NC(=O)c4ccco4)cc3)CCOCC2)cc1 |  | 2.82% (inactive) |
| O=C(NCc1ccccc1-c1ccccc1C(=O)NCCc1ccccn1)OCc1ccccc1 | 2.68 µM (active) |  |
| Cc1ccnc(NC(=O)C(C)c2cccc(C(=O)c3ccccc3)c2)c1 (centres undefined) | 10.7 µM (active) |  |
| OC(CC1c2ccccc2-c2cncn21)C1CCCCC1 (centres undefined) | 2.68 µM (active) |  |
| C[C@@H](O[C@H]1OCCN(Cc2nn(P(=O)(O)O)c(=O)[nH]2)[C@H]1c1ccc(F)cc1)c1cc(C(F)(F)F)cc(C(F)(F)F)c1 | 13.1 µM (active) |  |
| CC1(C(=O)Nc2ccc(F)nc2)CCCN1c1nc(Nc2cc(C3CC3)[nH]n2)c2cccn2n1 (centres undefined) | 10.7 µM (active) |  |

| SMILES | Potency | activity change, negative = inhibition |
| --- | --- | --- |
| COc1ccc(S(=O)(=O)Nc2cc(Cl)cc(Cl)c2OC)cc1N1CCNCC1 | 12 µM (active) |  |
| COc1ccc(C#Cc2ccc(C(=O)N3CCC[C@@H](CO)C3)cc2)cc1 | 21.3 µM (active) |  |
| CCn1c(=O)c(-c2ccc(Cl)cc2Cl)cc2cnc(Nc3ccc(N4CCNCC4)c(F)c3)nc21 |  | 1.81% (inactive) |
| COc1cc(C(=O)NCC2(N(C)C)CCCC2)cc(OC)c1OCc1ccccc1 |  | 0.303% (inactive) |
| CC(C)c1ccccc1OC(=O)NCCc1ccc2ccccc2c1 | 0.952 µM (active) |  |
| Cc1ccc(N2CCN(S(=O)(=O)N3CCCCC3)CC2)c(C)c1 | 0.849 µM (active) |  |
| O=C(Nc1ccn(Cc2ccc(O)cc2C(F)(F)F)n1)c1c(F)cccc1F | 6.01 µM (active) |  |
| Cc1cc(-c2nc(-c3ccc(OC(F)(F)F)cc3)no2)nn1Cc1ccnc(N2CCN(C3CC3)CC2)c1 | 6.01 µM (active) |  |
| COc1ccc2cc3c(NC(=O)c4ccco4)nn(C)c3nc2c1 | 15.1 µM (active) |  |
| CC(C)(C)c1ccc(NC(=O)N2CCN(c3ncccc3Cl)CC2)cc1 | 6.01 µM (active) |  |
| O=C1COc2nccc(-c3ccccc3F)c2CN1Cc1cc(C(F)(F)F)cc(C(F)(F)F)c1 | 21.3 µM (active) |  |
| COc1c(F)cccc1C(=O)N1C[C@@H](C)CC[C@H]1CNc1ccc(Br)cn1 | 5.35 µM (active) |  |
| CN(c1ccc(NC(=O)Nc2ccccc2)cc1)S(=O)(=O)c1cnn(-c2ccc(F)cc2)c1 | 0.425 µM (active) |  |
| Cc1cc(C(C)Nc2ccccc2C(=O)O)c2nc(N3CCOCC3)cc(=O)n2c1 (centres undefined) | 8.49 µM (active) |  |
| O=C(Nc1ccc(-n2nc(C(F)(F)F)cc2C(F)(F)F)cc1)c1ccncc1F | 26.8 µM (active) |  |
| O=C(O)c1cc(N(Cc2ccc(C3CCCCC3)cc2)C(=O)c2ccc(Oc3ccccc3)cc2)ccc1O | 23.9 µM (active) |  |
| COc1cc(N2CCOCC2)ccc1NC(=O)c1csc(-c2cccnc2)n1 |  | 4.62% (inactive) |
| C=CC(=O)N1CCC[C@@H](n2nc(-c3cccc(C(=O)Nc4ccc(C(C)C)c(C)c4)c3)c3c(N)ncnc32)C1 | 8.49 µM (active) |  |
| CCNC(=O)Nc1ccc(-c2nc3c(c(N4CCOCC4C)n2)CCN(C2COC2)C3)cc1 (centres undefined) | 16.9 µM (active) |  |
